Screening data: PubChem, National Center for Advancing Translational Sciences (NCATS)
Sm TGR block: qHTS Assay for the Inhibitors of Schistosoma Mansoni Peroxiredoxins; AID 485364, 2010; purified TGR, DTNB reduction, TNB absorbance 405 nm; 3% of 360,000 active; Potency, µM (highest dose often 114 µM), for the others: top-dose activity change, negative = inhibition, most hits filed as inhibitors; active means well fitted inhibition curve with a large enough effect; inconclusive means small, poorly fitted or top-dose-only effect; inactive means no such curve, though single readings can be large or run the other way; further: on the % scale 0 is the no-effect control and ±100 the full control effect; nearly all actives have a fitted effect of over 60% in size
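TGR 20 nM + NADPH 100 uM (dispensed conc.), cpd preinc 15 min RT; start with NADPH (500 uM addition) then DTNB (15 mM addition). Kinetic TNB absorbance, 405 nm filter. Four-parameter Hill fit across titration.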
SARS PLP yeast: qHTS of Yeast-based Assay for SARS-CoV PLP; Potency, µM (doses to about 32.9 µM), inactives show at the highest dose activity, positive = growth rescue, actives largely listed as activators; AID 485353, 2010; 0.19% of 330,000 active; S. cerevisiae expressing SARS-CoV PLpro, growth rescue; calls by dose curve; further: 0% is about no effect; nearly all actives have a fitted effect of over 55% in size
* hit, by the source's call; ? = inconclusive; / = not tested or not shown. This is a sample that favours compounds with a hit; in the whole collection about 3% have one here. Potency means the concentration at half of the fitted maximal effect.

SMILES	Sm TGR block	SARS PLP yeast
O=C(CC(Nc1ccc(Cl)cc1)C(=O)O)c1ccccc1 (stereo not drawn)	0.708µM*	2.0%
CN1C(=O)/C(=C/c2cccc([N+](=O)[O-])c2)C(=O)N1c1ccccc1	25.1µM*	2.3%
CCCCN(C(=O)C1CCC1)c1c(N)n(CCC)c(=O)[nH]c1=O	6.0%	-1.3%
O=C(Nc1ccc(F)cc1F)c1ccc(-n2cccn2)c([N+](=O)[O-])c1	44.7µM*	-0.8%
Cc1nnc(SCc2c(Cl)cccc2Cl)n(N)c1=O	3.9%	-5.2%
Cc1c([N+](=O)[O-])c(C(=O)N2CCCC2)nn1C	1.1%	6.1%
Clc1ccc(C2=NN(c3ccccc3)C(c3ccco3)C2)cc1 (stereo not drawn)	-25.3%	-1.0%
CC1=CC(=O)C=C(C)C1=NOc1ccccc1[N+](=O)[O-]	28.2µM*	-15.4%
COC(=O)c1cccnc1-n1c(=O)c2cccnc2n(CC(=O)Nc2ccccc2F)c1=O	5.9%	/
C=CCOC(=O)C1=C(C)NC(=O)NC1c1ccc(Cl)cc1 (stereo not drawn)	-7.7%	0.5%
O=C(CSc1ccc(Cl)cc1)Nc1nnc(-c2cccc([N+](=O)[O-])c2)s1	44.7µM*	-31.6%
COc1ccc(N2CCN(c3nc4ccc(C)cn4c(=O)c3C=O)CC2)cc1	-33.7%	0.1%
Cc1nn(C)c2c1c(C(F)(F)F)cc(=O)n2CC(=O)N1CCC(C)CC1	-2.8%	/
O=C(O)CN1CCN(Cc2ccc(F)cc2Cl)C1=O	8.91µM*	5.2%
C=Cc1ccc(Cn2c(=O)cc(C)c3c(C)nn(C)c32)cc1	7.5%	/
COc1ccc(-c2nnc(SCC(=O)NCc3ccco3)o2)cc1	?	-0.1%
Cc1cc(C)nc(-n2nc(C)cc2NC(=O)CNCc2ccccc2)n1	8.5%	1.0%
CN1CCCN(Cc2nc(-c3cccc(C(F)(F)F)c3)no2)CC1	25.1µM*	-1.7%
Cc1cccc(N2C(=O)/C(=C/c3ccc(N4CCN(C)CC4)o3)C(=O)NC2=S)c1C	-25.1%	-6.7%
CCN1CCN(C(c2cccs2)C(C)NC(=O)c2ccccc2F)CC1 (stereo not drawn)	-15.7%	-1.1%
CC(C)(C)NC(=O)C(c1ccc(O)cc1)N(Cc1ccco1)C(=O)Cn1nnc(-c2cccs2)n1 (stereo not drawn)	17.8µM*	15.5%
NN/C(=C\[N+](=O)[O-])Nc1ccccc1	22.4µM*	0.0%
CCOC(=O)CSC1=NC(=O)CS1	31.6µM*	-14.5%
CCOc1ccc(CCNC(=O)c2ccc(Cn3c(=O)c4cccn4c4cccnc43)cc2)cc1	-5.5%	/
CCS(=O)(=O)c1nc(S(=O)(=O)c2ccc(Cl)cc2)c(NCc2ccccc2Cl)s1	-10.6%	/
SMILES	Sm TGR block	SARS PLP yeast
CC/C(=N\Nc1ccccc1)c1c(O)[nH]c(=O)[nH]c1=O	4.6%	-1.9%
COc1ccccc1C(=O)N1CCC(c2c[nH]c3ccccc23)(c2c[nH]c3ccccc23)CC1	6.3%	/
CCN1CCN(C(c2ccc(SC)cc2)c2c(O)cc(C)n(CCOC)c2=O)CC1 (stereo not drawn)	7.08µM*	/
CC(=O)Nc1ccc(NC(=O)C2CCN(c3c(NC(C)=O)c(C)nn3-c3ccccc3)CC2)cc1	3.7%	/
CC(=O)Nc1ccc(NC(=O)c2nc(S(=O)(=O)Cc3ccccc3)ncc2Cl)cc1	5.01µM*	8.9%
CC1=C(C(=O)Nc2ccc(C)cc2C)C(c2ccc(O)cc2)n2nc(SCC(=O)c3ccc(C)cc3)nc2N1 (stereo not drawn)	-6.8%	/
COc1cccc(C(=O)C(C#N)=C(SC)SC)c1	12.6µM*	0.5%
COCCn1c(-c2ccco2)csc1=Nc1cccnc1	?	-1.5%
CCC(=O)OCc1cc(=O)n2nc(C3CC3)sc2n1	5.0%	/
Cc1ccc(NCc2ccc(O)c3ncccc23)cc1C	-1.7%	-3.2%
CCc1ccc(NCc2cc3ccc(OC)cc3n(CC(=O)Nc3ccc(C(C)C)cc3)c2=O)cc1	33.9%	/
CCN1CCN(c2cc(N3CCN(C(=O)c4ccco4)CC3)c3c4c(onc24)-c2ccccc2C3=O)CC1	7.08µM*	-16.0%
CC(C)c1nc2n(n1)C1(CCCCC1)[C@@H]1CCCC[C@@H]1N2	7.0%	/
CCC(=O)n1nc(-c2ccco2)nc1N	-2.2%	8.3%
COc1ccc2nc3oc(C(=O)N4CCN(c5cccc(Cl)c5)CC4)cc3cc2c1	3.5%	0.1%
COc1cc2cc(CCCOC(=O)c3ccc(C(F)(F)F)cc3)oc(=O)c2cc1OC	-31.9%	5.0%
CCc1c(-c2ccccc2)nc2ccccc2c1C(=O)NC(C)c1ccccc1 (stereo not drawn)	2.4%	/
